Results filed as inconclusive are left out. Activity calls are given as the source filed them. How the source made its calls: active means hit-call score of the fitted dose curve at least 0.9, where 1 is the maximum; inconclusive means response in the unintended direction; inactive means score below 0.9.
tested on: zebrafish Peroxisome Proliferator-activated Receptor alpha (PPARa), gene 563298; assay: ATG_zfPPARa_EcoTox2: Attagene TRANS-FACTORIAL EcoTox-2 HepG2 Assay for zebrafish Peroxisome Proliferator-activated Receptor alpha (PPARa)
Procedure: ATG_EcoTox2 is a cell-based, multiplexed assay created by modifying the existing Attagene TRANS-FACTORIAL system to include a panel of nuclear receptors from some or all the following species: human (Homo sapiens), african clawed frog (Xenopus laevis), rainbow trout (Oncorhynchus mykiss), japanese medaka (Oryzias latipes), and zebrafish (Danio rerio). The ECOTOX2-FACTORIAL format uses HepG2, a human liver cell line, with measurements taken at 24 hours after chemical dosing in a 24-well plate. ATG_zfPPARa_EcoTox2 is one of 29 assay components calculated in the ATG_EcoTox2 assay. It is designed to make measurements of mRNA induction, a form of inducible reporter, as detected with fluorescence intensity signals by Reverse transcription polymerase chain reaction (RT-PCR) and Capillary electrophoresis technology.The assay endpoint ATG_zfPPARa_EcoTox2 was analyzed in the positive analysis fitting direction relative to DMSO as the negative control and baseline of activity. Using a type of inducible reporter, measures of mRNA for gain-of-signal activity can be used to understand the reporter gene at the transcription factor-level as they relate to the gene PPARa. Furthermore, this assay endpoint can be referred to as a primary readout, because this assay has produced multiple assay endpoints where this one serves a reporter gene function. To generalize the intended target to other relatable targets, this assay endpoint is annotated to the nuclear receptor intended target family, where the subfamily is non-steroidal.
Human liver HepG2 cells are transiently transfected with multiple reporter transcription units (MRTUs) in 6-well plates using FuGene 6 reagent (Roche; 3 ml FuGene/1 mg DNA). The MRTU constructs are regulated by a cis-regulating element (promoter). Each RTU expresses a GAL4-UAS that regulates the transcription of a nearby target reporter gene sequence. A major difference between the CIS and TRANS system is that in CIS activities of endogenous TFs are measured, whereas the TRANS assay evaluates changes in activities of exogenous, chimeric NR-Gal4 proteins. […] At the end of 24 hour incubation, total RNA was isolated using TriZol reagent (Invitrogen). The isolated RNA is then reverse-transcribed using oligo(dT) primer and Mo-MLV reverse transcriptase (Invitrogen) with DNAse I (Ambion) treatment for 30 min. The one-tenth of the produced cDNA was amplified by PCR using Taq DNA polymerase (Invitrogen) and two reporter sequence-specific primers. The PCR products were fluorescently labeled by primer extension with 6-arboxyfluorescein (6-FAM) 5'-labeled reporter sequence-specific primer (2 min at 95 C, 20 s at 68 C and 10 min at 72 C) and these products were digested with 5U of HpaI (New England Biolabs) for 2h at 37 C. The fragments were purified using Qiaquick PCR columns (Qiagen), analyzed on an ABI 3130xL genetic analyzer (Applied Biosystems) with peak positions identified by using a set of X-rhodamine (ROX)-labeled MapMarker1000 molecular weight standards (BioVentures). The raw capillary electrophoresis data was processed using Attagraph software (Attagene).

| SMILES | outcome | AC50 |
| --- | --- | --- |
| C=C(c1ccc(C(=O)O)cc1)c1cc2c(cc1C)C(C)(C)CCC2(C)C | inactive |  |
| CC(C)OC(=O)C(C)(C)Oc1ccc(C(=O)c2ccc(Cl)cc2)cc1 | inactive |  |
| CC(C)(Oc1ccc(Cl)cc1)C(=O)O | inactive |  |
| CC(C)(Oc1ccc(CCNC(=O)c2ccc(Cl)cc2)cc1)C(=O)O |  | 21.6 µM (active) |
| Cc1nc(-c2ccc(C(F)(F)F)cc2)sc1C(=O)NCc1ccc(OC(C)(C)C(=O)O)cc1 |  | 0.0769 µM (active) |
| CC(C)(Oc1ccc(C2CC2(Cl)Cl)cc1)C(=O)O (configuration not stated) |  | 71.9 µM (active) |
| Cc1c(C)c2c(c(C)c1O)CCC(C)(COc1ccc(CC3SC(=O)NC3=O)cc1)O2 (configuration not stated) | inactive |  |
| C[C@@H]1C[C@H]2[C@@H]3CCC4=CC(=O)C=C[C@]4(C)[C@@]3(F)[C@@H](O)C[C@]2(C)[C@@]1(O)C(=O)COP(=O)(O)O | inactive |  |
| CN(CCOc1ccc(CC2SC(=O)NC2=O)cc1)c1ccccn1 (configuration not stated) | inactive |  |
| CC(c1cc2ccccc2s1)N(O)C(N)=O (configuration not stated) | inactive |  |
| Cc1ccc(C)c(OCCCC(C)(C)C(=O)O)c1 |  | 73.6 µM (active) |
| Cc1cccc(Nc2cc(Cl)nc(SCC(=O)O)n2)c1C |  | 8.62 µM (active) |
